Chlamy TAG: algal TAG accumulation induction. Chlamydomonas reinhardtii TAG, Nile Red fluorescence, 72 h. calls only at 10 µM (by protocol). 44,000 compounds, 0.84% hits; call rule not given here;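 also: hits raise Nile Red signal meaning more stored TAG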
Starred values were filed as active, the others as inactive; i = inactive; + = active, no number. The full list was thinned out, with hits kept by preference.

SMILES	Chlamy TAG
CCN1CCN(Cc2cccc(Br)c2)CC1	i
O=[N+]([O-])c1ccccc1CN1CCN(c2ccc(F)cc2)CC1	i
CCc1ccc(CN2CCN(CC)CC2)cc1	+
O=c1c2ccccc2nc(Cc2cccc([N+](=O)[O-])c2)n1-c1ccccc1Cl	i
Cc1ccc(CNC(C)Cc2ccccc2)o1 (stereo unspecified)	i
Clc1ccc(CN2CCN(c3ccccc3)CC2)cc1Cl	i
COc1ccc(CN2CCN(C(=O)COc3ccccc3)CC2)cc1Br	i
Nc1ccc(Cl)cc1C(=O)c1ccccc1	i
CC(CCCC(C)(C)O)NC1CCCCCC1 (stereo unspecified)	i
COc1ccc(N2CCN(Cc3ccc(Cl)c(Cl)c3)CC2)cc1	i
COc1ccccc1CN1CCN(c2cccc(C)c2C)CC1	i
CCc1nc2ccc(Br)cc2c(=O)n1-c1ccc(F)cc1	i
CCOc1cc(CN2CCN(c3ccc(F)cc3)CC2)ccc1O	i
Oc1ccc(CN2CCN(c3ccccc3)CC2)cc1	+
Oc1cccc(CN2CCN(c3ccc(F)cc3)CC2)c1	i
CCc1ccc(CN2CCN(c3ccccc3C)CC2)cc1	+
COc1ccc(CC(C)NCc2ccc3c(c2)OCO3)cc1 (stereo unspecified)	i
O=[N+]([O-])c1ccc(N2CCNCC2)cc1SCc1ccco1	i
Cc1ccccc1N1CCN(Cc2ccc(O)cc2)CC1	+
Cc1cccc(N2CCN(Cc3ccc(F)cc3)CC2)c1C	i
O=C(O)COc1ccc(Br)cc1	i
O=c1c2ccccc2nc(-c2cccs2)n1-c1ccccn1	i
O=[N+]([O-])c1ccc(N2CCN(Cc3cccc(Cl)c3)CC2)cc1	i
Oc1ccc(Cl)cc1CN1CCN(Cc2ccccc2)CC1	+
COc1ccc(CC(N)=O)cc1OC	i
SMILES	Chlamy TAG
COc1ccc(CN2CCN(c3ccccc3OC)CC2)cc1O	i
C=CCOc1ccccc1CN1CCN(c2ccccc2F)CC1	i
C=C(C)CN(CC)C1CCN(C)CC1	i
CCOc1ccc(CN2CCN(c3ccccc3OC)CC2)cc1	+
CCc1ccc(CN2CCCCC2c2cccnc2)cc1 (stereo unspecified)	i
COc1ccc(N2CCN(Cc3ccc(F)cc3)CC2)cc1	i
Oc1ccc(CN2CCN(c3ccccc3Cl)CC2)cc1	+
CCOc1ccccc1CN1CCN(c2ccccc2OC)CC1	i
Clc1ccccc1N1CCN(Cc2ccccc2)CC1	i
O=[N+]([O-])c1ccc(CN2CCN(c3ccc(F)cc3)CC2)cc1	+
O=[N+]([O-])c1ccc(N2CCN(Cc3cccc(F)c3)CC2)cc1	i
COc1ccc(/C=C/[N+](=O)[O-])cc1I	i
Cc1ccccc1N1CCN(Cc2ccccc2)CC1	i
COc1ccccc1N1CCN(Cc2ccc(O)cc2)CC1	+
CCOc1ccccc1CC1(CCc2ccncc2)C(=O)N(C)C(=O)N(C)C1=O	i
COc1ccccc1N1CCN(Cc2ccc(C)cc2)CC1	+
COc1ccc(CN(C)CCc2ccccc2)c(C)c1C	i
CCOc1cc(/C=C/[N+](=O)[O-])cc(Br)c1O	i
COc1ccc(O)c(CN2CCN(Cc3ccc(Cl)cc3)CC2)c1	i
COc1ccc(CCNC2CCCCCCC2)cc1	i
CC(=O)c1ccc(N2CCN(Cc3ccc(Br)cc3)CC2)cc1	i
O=[N+]([O-])c1ccc(O)c(CN2CCN(Cc3ccccc3)CC2)c1	i
Cc1cccc(N2CCN(Cc3ccc([N+](=O)[O-])cc3)CC2)c1C	+
CCC1(c2ccccc2)C(=O)NC(=O)N(C(=O)c2ccc(F)cc2)C1=O (stereo unspecified)	i
COc1ccccc1CCNCc1cc(OC)c2c(c1)OCO2	i
CCOc1ccccc1CN1CCN(c2ccccc2C)CC1	i
CC(C)N1CCN(Cc2cccn2C)CC1	i
COc1ccccc1N1CCN(Cc2ccc(C(C)C)cc2)CC1	i
COc1ccccc1N1CCN(Cc2ccccc2)CC1	i
O=C(COc1ccccc1)N1CCN(Cc2ccc([N+](=O)[O-])cc2)CC1	i

Screening results as filed in PubChem.
